# Measured values taken from publication PMC4336329 (PLoS ONE, 2015).
# The whole screen tested about 310,000 compounds, of which about 14,000 (4.5%) showed an effect of 50% or more. The effect is printed as a negative number. For the sample, strong results were picked, then their nearest neighbours and some compounds at random.
# Molecular target: human ether-à-go-go-related gene (hERG) potassium channel (human, UniProt Q12809)
# Assay: primary screen, population patch clamp on CHO cells stably expressing hERG; higher = less effect of the substance
# 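Also: peak tail current of the secondary pulse compared with the same well before compound.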
# human ether-à-go-go-related gene (hERG) potassium channel, sequence (Q12809 whole entry, looked up): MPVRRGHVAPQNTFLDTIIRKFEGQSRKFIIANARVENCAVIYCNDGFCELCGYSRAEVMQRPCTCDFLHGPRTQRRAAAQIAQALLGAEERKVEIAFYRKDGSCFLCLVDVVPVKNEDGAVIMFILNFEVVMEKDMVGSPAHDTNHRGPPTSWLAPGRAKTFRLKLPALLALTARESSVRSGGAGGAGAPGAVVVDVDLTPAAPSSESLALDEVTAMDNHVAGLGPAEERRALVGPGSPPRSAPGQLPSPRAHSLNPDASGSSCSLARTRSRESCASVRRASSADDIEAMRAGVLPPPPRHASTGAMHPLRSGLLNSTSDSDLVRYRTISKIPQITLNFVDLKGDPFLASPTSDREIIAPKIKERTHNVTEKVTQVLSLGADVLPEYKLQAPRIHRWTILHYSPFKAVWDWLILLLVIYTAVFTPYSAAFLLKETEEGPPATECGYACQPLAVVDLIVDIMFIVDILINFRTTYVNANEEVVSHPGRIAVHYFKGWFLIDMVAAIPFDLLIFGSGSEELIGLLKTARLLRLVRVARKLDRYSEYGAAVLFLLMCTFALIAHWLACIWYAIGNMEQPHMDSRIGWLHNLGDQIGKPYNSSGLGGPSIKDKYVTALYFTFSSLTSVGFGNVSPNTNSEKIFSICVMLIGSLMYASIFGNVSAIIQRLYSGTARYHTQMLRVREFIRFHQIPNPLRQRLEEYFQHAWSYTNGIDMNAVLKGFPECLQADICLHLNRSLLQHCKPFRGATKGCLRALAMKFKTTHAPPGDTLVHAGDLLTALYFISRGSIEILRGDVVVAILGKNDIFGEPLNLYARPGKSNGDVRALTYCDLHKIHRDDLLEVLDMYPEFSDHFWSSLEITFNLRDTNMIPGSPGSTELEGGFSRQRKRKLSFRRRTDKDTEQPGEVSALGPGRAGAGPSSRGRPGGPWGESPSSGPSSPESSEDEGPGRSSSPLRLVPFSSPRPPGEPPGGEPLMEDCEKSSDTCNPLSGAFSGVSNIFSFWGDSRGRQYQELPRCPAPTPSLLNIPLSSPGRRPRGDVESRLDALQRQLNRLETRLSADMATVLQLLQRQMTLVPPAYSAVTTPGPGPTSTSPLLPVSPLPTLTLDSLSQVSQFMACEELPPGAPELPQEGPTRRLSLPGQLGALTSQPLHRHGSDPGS
row,Compound,"hERG current change (%, negative = inhibition) at 10uM [%]"
1,COCCn1c(N)c(Sc2ccc([N+](=O)[O-])cc2)c(=O)[nH]c1=O,-46.5
2,Cc1cc(Cl)ccc1OCC(=O)NNC(=O)C1CSC2(C)CCC(=O)N12 (centres unmarked),-18.5
3,C/C=C/c1ccc(OCC(=O)Nc2ccncc2)c(OC)c1,-14.9
4,COc1ccc(/C=C/C(=O)Nc2nc(C)c(C(=O)N(C)C)s2)cc1,3.15
5,Cc1cccc(C(=O)NNC(=O)c2ccccc2-n2cccc2)c1,11.7
6,Cn1c(O)c(C=Nc2ccccc2-c2ccccc2)c(=O)n(C)c1=O,4.4
7,Cc1ccc(CN(Cc2cccnc2)C(=S)Nc2cccc(Cl)c2C)cc1,8.32
8,Cc1ccc(S(=O)(=O)N(C)c2c(C)ccc(S(=O)(=O)N3CCN(C=O)CC3)c2C)cc1,-42.8
9,CCc1ccccc1SCc1noc(C(=O)NCC2CCCO2)c1C(=O)O (centres unmarked),2.36
10,CCS(=O)(=O)Nc1ccc(C2=NN(C(=O)c3ccco3)C(c3cccs3)C2)cc1 (centres unmarked),-1.38
11,COc1ccc(C2=CSC3=NCCN23)cc1Cl,-2.92
12,CCCOP(=O)(c1ccc(N(C)C)cc1)C(O)c1ccc(Cl)cc1Cl (centres unmarked),-54.9
13,Cc1cc(C)c(OCCCCN2CCNCC2)c(C)c1.O=C(O)C(=O)O,9.44
14,Cc1cc(C(=O)NCC(=O)OCC(=O)NCCc2ccccc2)ccc1[N+](=O)[O-],-16.9
15,Cc1cccc(N2CCN(C(=O)COc3cc(=O)n(C)c4ccccc34)CC2)c1C,-61.2
16,Cc1ccc(C)c(S(=O)(=O)NNC(=O)Nc2ccccc2Cl)c1,5.51
17,COc1ccc(Cn2nnnc2C(c2ccc(F)cc2)N2CCN(C3CCCC3)CC2)cc1 (centres unmarked),-52.6
18,COc1cccc(SCc2noc(C(=O)NCC3CC3)c2C(=O)NCC2CC2)c1,-43.5
19,Cc1cc(C(=O)N/N=C/c2c(C)nn(-c3ccccc3)c2C)c(C)o1,3.8
20,COc1ccc(NC(=O)CCN2C(=O)c3ccncc3C2=O)cc1OC,-7.46
21,Cc1ccc(S(=O)(=O)N2CCN(C(=O)c3ccc(S(=O)(=O)N4CCCC4)cc3)CC2)cc1,-6.64
22,O=C(COc1ccc(F)cc1Cl)Nc1ccc(N2CCOCC2)cc1N1CCOCC1,-10.2
23,CC12CCC(=O)N1C(C(=O)Nc1cccc(S(=O)(=O)N3CCCCCC3)c1)CS2 (centres unmarked),-69.8

row,Compound,"hERG current change (%, negative = inhibition) at 10uM [%]"
1,O=C(Sc1ccc(Cl)cc1)c1cccc(Cn2cc(C(F)(F)F)ccc2=O)c1,18.6
2,O=C1c2ccccc2C(=O)N1c1ncn[nH]1,11.3
3,Cc1ccc(OCC(=O)NNC(=O)CSc2ncnc3sc(C)c(C)c23)cc1,39.6
4,CC12CCC(C(=O)N(CCCCN3CCN(Cc4ccccc4)CC3)C1=O)C2(C)C.Cl (centres unmarked),-45.2
5,Cc1ccc(-c2nnc(SCC(=O)N3CCCC3)o2)cc1C,-0.309
6,Cc1oc2cc(OCc3cnn(-c4ccccc4)c3)ccc2c(=O)c1Oc1ccccc1F,-11.2
7,COc1ccc(N2C(=S)NC(C)(C)CC2(C)c2ccc(OC(C)=O)cc2OC(C)=O)cc1 (centres unmarked),6.26
8,CC(=O)N=c1c(C#N)cc2c(=O)n3ccccc3nc2n1CCCOC(C)C,-13.6
9,CN(C)CC#CCOC(c1ccccc1)c1ccccc1.Cl,-16.1
10,O=C(CCCN1C(=O)c2cccnc2Oc2ccc(Cl)cc21)N1CCCCC1,-9.27
11,CCOC(=O)[C@@H]1[C@H]2COc3ccccc3[C@@H]2N2C(=O)N(c3ccccc3)C(=O)[C@@]12C,11.4
12,CCCCCc1ccc(OCCC[n+]2ccccc2)c(CCCCC)c1.[Cl-],-75.7
13,CCn1cc(C(=O)NCc2cccnc2)c(=O)c2cc(F)c(N3CCN(C(=O)c4ccco4)CC3)cc21,-37.6
14,NC1=NC[C@@H](Cc2ccc(O)cc2)N1CCc1cccc(F)c1,5.43
15,Cc1cccc(N2CCN(C(=O)Cn3ccc4ccccc4c3=O)CC2)c1C,-23.1
16,CC(Sc1ccc([N+](=O)[O-])cn1)C(=O)Nc1nccs1 (centres unmarked),-5.58
17,Nc1ccc2nc3c(=O)n(C4CCCCC4)c(=O)[nH]c3nc2c1,-0.914
18,CC(=O)c1cc(CC=C(C)C)c(O)cc1O,-3.51
19,Cc1ccc(N(CC(=O)NCc2ccco2)C(=O)CCC(=O)Nc2nccs2)c(C)c1,-22.5
20,CCOc1ccc(C(=O)Nc2ccc3c(c2)OCCO3)cc1,-1.74
21,CC(C)CCn1c(=O)c2ccccc2n2c(CN3C(=O)NC4(CCC(C)CC4)C3=O)nnc12 (centres unmarked),-72.1
22,COc1ccccc1NC(=O)c1cc2c(CO)cnc(C)c2oc1=Nc1ccc(OC)c(OC)c1,13.3
23,O=C(COC(=O)c1ccccc1)Nc1cc(S(=O)(=O)N2CCCCCC2)ccc1Cl,7.5

row,Compound,"hERG current change (%, negative = inhibition) at 10uM [%]"
1,CC1=C(C(=O)OCc2ccccc2)C(c2ccccc2Cl)NC(=O)N1CCCCCC(=O)O (centres unmarked),-12.4
2,CCOCCCNC(=O)c1ccc(-n2c(=S)[nH]c3ccccc3c2=O)cc1,10.8
3,Cc1ccsc1C(=O)C1CCCN(Cc2ccccc2O)C1 (centres unmarked),-48.1
4,Cc1ccc(S(=O)(=O)c2nnn3c2nc(N2CCOCC2)c2ccccc23)c(C)c1,-31.3
5,NS(=O)(=O)c1ccc(CCNC(=O)c2cc([N+](=O)[O-])ccc2N2CCOCC2)cc1,-15.2
6,O=C1NC2(CCCCCC2)C(=O)N1Cc1ccc(Br)cc1,4.06
7,O=C(NNC(=O)C1CC=CCC1C(=O)O)c1ccc(Cl)cc1 (centres unmarked),20.6
8,Cc1cc(C)c2nc(NC(=O)c3ccc4c(=O)n5c(nc4c3)CCCCC5)sc2c1,13.9
9,NC(=O)CSc1ncc(-c2ccc([N+](=O)[O-])cc2)[nH]1,-14.6
10,O=C(Nc1nc2ccc(Cl)cc2s1)c1ccc(Br)o1,4.25
11,CN1C[C@@H]2C(c3ccccc3)C3(c4cccnc4)CC2(C3)[C@H]1c1ccccc1 (some centres unmarked),-46.5
12,Cc1ccc(C(=O)N/C(=C\c2ccco2)C(=O)NCCCn2ccnc2)cc1C,-39.8
13,O=C(NCC1CCN(Cc2ccccc2F)CC1)C1CCCN(c2ncnc3c2nc2n3CCCCC2)C1 (centres unmarked),-8.94
14,Cc1cc(C)c2sc(N(CCCN(C)C)C(=O)c3ccc(S(=O)(=O)N(C)C4CCCCC4)cc3)nc2c1.Cl,-81.4
15,CC(=O)c1ccc(-c2nnc(CCC(=O)N(C)Cc3cccc4cnccc34)o2)s1,-81.4
16,COc1ccc(OCC(=O)Nc2ccc3c(c2)OCO3)cc1,-0.489
17,CN(C)/C=C1\N=C(c2ccccc2)OC1=O,3.09
18,O=C(NCCc1ccccc1)/C(=C\c1ccccc1)NC(=O)c1ccco1,-21.4
19,CCOc1ccc(NC(=O)CN2CCN(CC(=O)Nc3ccc(C(N)=O)cc3)CC2)cc1,-72.6
20,CC(C)OCCCN1C=C2C(=O)C(C)(OC(=O)CCc3ccccc3)C(=O)C=C2C=C1c1ccc(C#N)cc1 (centres unmarked),-71.3
21,COc1ccc(CNC(=O)COC(=O)c2cc(-c3ccc(Cl)s3)nc3ccccc23)cc1,1.05
22,COc1ccc(N(CC(=O)N2CCCCC2)S(=O)(=O)c2c(C)nn(C)c2C)cc1,4.36
23,O=C(Nc1c2c(nc3ccccc13)CCCC2)c1cccc([N+](=O)[O-])c1,-5.85

row,Compound,"hERG current change (%, negative = inhibition) at 10uM [%]"
1,Cc1[nH]c2ccc(Br)cc2c(=O)c1CN1CCCCCC1,-64.3
2,CCC(=O)NC(C)C(c1cccs1)N1CCN(Cc2ccccc2)CC1 (centres unmarked),-11.6
3,Cc1ccc(C)c(S(=O)(=O)N2CCN(c3nc(CN4CCOCC4)nc4sc(C)c(C)c34)CC2)c1,-57.1
4,C/C=C/n1ccnc1CC(O)(c1ccccc1)c1ccc(C)cc1 (centres unmarked),-22.5
5,Cc1cccc(C2NC(c3cccc(C)c3)C(C)C(=O)C2C)c1 (centres unmarked),8.92
6,O=C(Nc1nccs1)c1ccc(COc2ccccc2)o1,15.6
7,COc1ccc(C2C(=O)N(C3CCCCC3)CC(=O)N2C2CCCC2)cc1 (centres unmarked),-12.1
8,CCCCCCCCNC(=O)c1cnccn1,-7.1
9,CN(Cc1ccccc1)C(=O)CN(Cc1ccccc1)S(C)(=O)=O,-4.6
10,CCCC[C@@H]1C[C@H]1[C@@H](NC(=O)c1ccco1)c1ccc(Cl)cc1,-50.2
11,CCn1c(CN2CCCCCC2=O)nnc1SCc1cnc(-c2ccccc2)s1,-19.3
12,O=C(CSc1nnc(-c2cccnc2)n1Cc1ccco1)c1ccc(Cl)cc1,-63.6
13,CCn1cc(CN2CCC(C(=O)Nc3cccc(-c4cccc(F)c4)c3)CC2)cn1,-66.4
14,CCOc1ccc(OCCOc2cccc(C(F)(F)F)c2)cc1,9.77
15,CCc1ccc(CN2CCC(n3nccc3NC(=O)c3ccccc3)CC2)o1,-36
16,CS(=O)(=O)O.Cc1cccc2c1Sc1ccc(Cl)cc1CC2N1CCNCC1.O (centres unmarked),5.75
17,O=C1c2ccccc2N2C(=O)c3ccccc3C2N1Cc1ccco1 (centres unmarked),-27.4
18,COc1cc(/C=N/Nc2ncc(C(F)(F)F)cc2Cl)cc(OC)c1O,-64.8
19,COc1cc(C(CCN2CCCC2)c2c(OC)cc(OC)c3c(-c4ccccc4)cc(=O)oc23)cc(OC)c1OC (centres unmarked),-70.8
20,CN(C)c1ccc(C(=S)N2CCCCC2)cc1,8.24
